The results in this text go back to PubChem BioAssay (EPA / NIEHS).

Several values for one entry are separate records, joined by “and”; a condition that tells them apart may be missing. Equal values may be shown once. Some structures have more than one record in an assay (separate samples or runs), and their calls can disagree. Activity calls are given as the source filed them. The calls were made as follows: active = hit-call score of the fitted dose curve at least 0.9, where 1 is the maximum; inactive = score below 0.9.

Read-out in this experiment: Interleukin-8 (IL8), CXCL8 (gene 3576)
Description: BSK_SAg_IL8: BioMAP Diversity Plus: SAg Assay for Interleukin-8 (IL8) Biomarker Activity (AID 2283094). Particulars: primary human HUVEC with PBMC; actives raise or lower the signal. Here is the method: BSK_SAg is a cell-based, multiplexed-readout assay that uses umbilical vein endothelium and peripheral blood mononuclear cells, a human vascular primary cell co-culture, with measurements taken at 24 hours after chemical dosing in a 96-well plate.BSK_SAg_IL8 is an assay component measured in the BSK_SAg assay. It measures IL-8 antibody related to regulation of gene expression using ELISA technology.Data from the assay component BSK_SAg_IL8 was analyzed into 1 assay endpoint. This assay endpoint, BSK_SAg_IL8, was analyzed with bidirectional fitting relative to DMSO as the negative control and baseline of activity. Using a type of binding reporter, gain or loss-of-signal activity can be used to understand changes in the signaling as they relate to the gene CXCL8. Furthermore, this assay endpoint can be referred to as a primary readout, because this assay has produced multiple assay endpoints where this one serves a signaling function. To generalize the intended target to other relatable targets, this assay endpoint is annotated to the cytokine intended target family, where the subfamily is interleukins.
The levels of cell surface (or secreted, indicated by the prefix "s") biomarker endpoints were measured by ELISA. Overt cytotoxicity to cells in confluent adherent cultures (all systems other than the BT system) was assessed by measuring total protein levels using sulforhodamine B (SRB) staining in parallel cultures at the time of biomarker measurements, indicated as SRB endpoints. For proliferation assays for adherent cell types, individual cell types are cultured at sub-confluence and relative cell numbers quantified by SRB staining at time points optimized for each system (48 h: 3C and CASM3C systems; 72 h: BT and HDF3CGF systems; 96 h: SAg system). SRB was performed by staining cells with 0.1% SRB after fixation with 10% TCA and reading wells at 560 nm.Viability and proliferation of PBMC (T cells) was quantified by Alamar Blue reduction for the SAg and BT systems. For PBMC viability (referred to as PBMC Cytotoxicity within the assay endpoint names), cells were plated (75,000/well in a 96-well plate) and then chemical samples added for 1 h before addition of activators, SEB and TSST-1 (20 ng/mL final concentration each). Cells were incubated for 90 h. Then, Alamar Blue (20 uL/well) (Invitrogen, Cat DAL1100) was added for 6 h, and the plates were read with a fluorescence microplate reader at 546/580 nm (excitation/emission). For PBMC proliferation, cells were plated and activated as above but incubated for only 16 h prior to addition of Alamar Blue. Plates were read after 6 h.
Take `O=C(F)C1(F)C(F)(F)C(F)(F)C(F)(F)C(F)(F)C1(F)F`: the result was inactive. As for `C=CC(=O)OCCC(F)(F)C(F)(F)C(F)(F)C(F)(F)F`, the AC50 is 33 µM (active) and 30.1 µM (active). Regarding `O=C(O)C(F)(F)C(F)(F)C(F)(F)OC(F)(C(F)(F)F)C(F)(F)F`, the result was inactive.

Consider `O=S(=O)(O)CCC(F)(F)C(F)(F)C(F)(F)C(F)(F)C(F)(F)C(F)(F)C(F)(F)C(F)(F)F`, for which the result was inactive.

Regarding `C=CC(=O)OCC(F)(F)C(F)(F)C(F)(F)COC(=O)C=C`, the concentration at half-maximal activity (AC50) is 14.2 µM (active) and 5.57 µM (active). As to `NC(O)(C(F)(F)F)C(F)(F)F`, the outcome was inactive. Same read-out and setting: to `O=C(O)CCC(F)(F)C(F)(F)C(F)(F)C(F)(F)C(F)(F)C(F)(F)C(F)(F)F` belongs “inactive”.

Take `OCC(F)(F)C(F)(F)C(F)(F)C(F)(F)C(F)(F)C(F)(F)CO`: the outcome was inactive.

As to `C[C@]12CC[C@H]3C(=CCc4cc(O)ccc43)[C@@H]1CCC2=O`, the outcome was inactive.

In the case of `CC1=CC2C3C=CC(C3)C2C1C` (stereo not given), the result was inactive. In the case of `OC(O)C(F)(F)C(F)(F)F`, the result was inactive.

For the compound `O=S(=O)(Cl)C(F)(F)C(F)(F)C(F)(F)C(F)(F)C(F)(F)C(F)(F)C(F)(F)C(F)(F)F`, the result was inactive.

On to `O=C=Nc1cccc2c(N=C=O)cccc12`, for which the result was inactive. Still for that read-out and setting: to `O=C=NCc1cccc(CN=C=O)c1` belongs “inactive”; to `NC(=O)C(F)(F)C(F)(F)C(F)(F)F`, “inactive”. As to `CCN(CC)c1ccc2c(c1)Oc1cc(N(CC)CC)ccc1C21OC(=O)c2ccccc21`, the AC50 is 10 µM (active). `O=S(=O)(OCC(F)(F)F)C(F)(F)C(F)(F)C(F)(F)C(F)(F)F`: the outcome was inactive and the AC50 was 30 µM (active). In the case of `O=C(c1ccccc1)c1ccc(O)cc1O`, the result was inactive. `NS(=O)(=O)C(F)(F)C(F)(F)C(F)(F)C(F)(F)C(F)(F)C(F)(F)F`: the outcome was inactive and the AC50 was 30 µM (active). With `O=C(O)C(F)(F)C(F)(F)C(F)(F)C(F)(F)C(F)(F)C(F)(F)C(F)F`, the outcome was inactive.

On to `CO[Si](C)(CCC(F)(F)C(F)(F)C(F)(F)C(F)(F)C(F)(F)C(F)(F)F)OC`, for which the result was inactive. For the compound `O=C1c2c(O)ccc(Nc3ccc(CCO)cc3)c2C(=O)c2c([N+](=O)[O-])ccc(O)c21`, the AC50 is 0.379 µM (active). `CCN(CC)c1ccc(N=Nc2ccccc2)cc1`: the AC50 is 29.4 µM (active). Regarding `CCN(CC)c1ccc(C=O)c(O)c1`, the result was inactive. Same read-out and setting: to `OCC(O)CC(F)(F)C(F)(F)C(F)(F)C(F)(F)F` (stereo not given) belongs “inactive”; to `CCOC(C=C(C)CCC=C(C)C)OCC`, “inactive”; to `OCCCCC(F)(F)C(F)(F)C(F)(F)C(F)(F)F`, “inactive”.

Take `C=CC(=O)OCC(F)(F)C(F)(F)C(F)(F)C(F)(F)C(F)(F)C(F)(F)C(F)(F)C(F)F`: the result was inactive and the AC50 is 20.8 µM (active). As for `CCOC(=O)CC(=O)C(F)(F)C(F)(F)F`, the result was inactive.

With `Brc1nc2ccccc2s1`, the outcome was inactive. On the same count and under the same terms, to `O=C(O)C(F)(F)OC(F)(F)C(F)(F)OC(F)(F)C(F)(F)OC(F)(F)F` belongs “inactive”; to `CC(C)(C)c1cc(CCC(=O)NCCCCCCNC(=O)CCc2cc(C(C)(C)C)c(O)c(C(C)(C)C)c2)cc(C(C)(C)C)c1O`, “inactive”. As for `OCCCC(F)(F)C(F)(F)C(F)(F)C(F)(F)C(F)(F)C(F)(F)C(F)(F)C(F)(F)F`, the half-maximal activity concentration (AC50) was 43.2 µM (active) and 37 µM (active). Regarding `Cc1cc(O)c(C(C)(C)C)cc1C(C)(C)C`, the AC50 was 5.33 µM (active). Regarding `NC(=O)C(F)(F)C(F)(F)C(F)(F)C(F)(F)C(N)=O`, the outcome was inactive. Same read-out and setting: to `O=S(=O)(O)CCC(F)(F)C(F)(F)C(F)(F)C(F)(F)F` belongs “inactive”; to `CCN(CCO)S(=O)(=O)C(F)(F)C(F)(F)C(F)(F)C(F)(F)C(F)(F)C(F)(F)C(F)(F)C(F)(F)F`, “inactive”.

Broadly, the AC50 is the concentration giving half of the maximal activity seen.
